Results: PubChem BioAssay (NCI)
About 83,000 compounds went through this panel and 20% of them were active in at least one assay; those are over-represented in the sample as a whole.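 Interpretation: 100, growth as untreated; towards 0, rising growth inhibition; 0, no net growth; 0 to -100, cell death. Compounds scoring below 10 were considered active.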 Calls of active or inactive are those of the source.

What follows are molecules tested on PC-3 prostate (assay: NCI-60 one-dose screen, 48 h (100 = growth as untreated, 0 = no growth, -100 = all killed)). Settings: 10 µM unless noted.

| Structure (SMILES) | growth |
| --- | --- |
| O=C(/C=C/Nc1ccc2oc(=O)ccc2c1)c1cc2cc(Br)ccc2oc1=O | 98% (inactive) |
| CC1(c2cc3cc(Cl)ccc3oc2=O)NC(=O)c2c(/C=C/C(=O)OC3CC4CCC3(C)C4(C)C)cccc2N1 (centres undefined) | 25.7% (inactive) |
| COc1ccc(-c2ccnc(SCc3cc4ccccc4[nH]c3=O)n2)cc1OC | -21.9% (active) |
| CC12CC[C@@H]3[C@]4(C)COC(c5cn[nH]c5-c5cccc(Br)c5)O[C@@H]4CC[C@@]3(C)[C@@H]1CC(C1=CCOC1=O)O2 (some centres undefined) | 12.9% (inactive) |
| O=C(c1ccc(OCCN2CCOCC2)cc1)C1[C@H](c2ccc(Cl)cc2)[C@@H](c2ccccc2)NC12C(=O)Nc1ccc(Br)cc12 (some centres undefined) | 3.86% (active) |
| COc1ccc2c(c1)c(/C=N/Nc1ccc3ccccc3n1)cn2C | 7.27% (active) |
| CN(C)CCOc1ccc(C(=O)C2[C@H](c3ccc(Cl)cc3)[C@@H](c3ccccc3)NC23C(=O)Nc2ccc(Br)cc23)cc1 (some centres undefined) | -3.48% (active) |
| O=c1[nH]c2ccc(Cl)cc2cc1CSc1nccc(-c2ccc(Cl)cc2)n1 | 49.9% (inactive) |
| COc1cccc(/C=C/c2nc3ccccc3c(=O)n2CC(=O)Nc2ccc(Cl)cc2)c1 | 76.3% (inactive) |
| CCCSc1nc(Nc2ccc(S(N)(=O)=O)cc2)c(C#N)c(-c2cc(OC)c(OC)c(OC)c2)n1 | 12.6% (inactive) |
| CC(/C=C1\SC(=S)N(CCCC(=O)NC(CC(C)C)C(=O)O)C1=O)=C\c1ccccc1 (centres undefined) | 55.9% (inactive) |
| COc1ccc(/C=C/c2nc3ccccc3c(=O)n2CC(=O)Nc2ccc(Cl)cc2)cc1 | 48.3% (inactive) |
| Cn1cc(-c2cc3nc(-c4cn(C)c5ncc(Br)cc45)cc(N)n3n2)c2cc(Cl)ccc21 | -62.5% (active) |
| Cn1cc(-c2cc(N)n3nc(-c4cn(C)c5ncccc45)cc3n2)c2cccnc21 | 79.7% (inactive) |
| Cc1ccc([C@H]2C(C(=O)c3ccc(Cl)cc3)C3(N[C@@H]2c2ccccc2)C(=O)Nc2ccc(Cl)cc23)cc1 (some centres undefined) | 14% (inactive) |
| O=C(Cn1c(/C=C/c2ccccc2)nc2ccccc2c1=O)Nc1ccc(Cl)cc1 | 72.6% (inactive) |
| CC12CC[C@@H]3[C@]4(C)COC(c5cn[nH]c5-c5cccc(Cl)c5)O[C@@H]4CC[C@@]3(C)[C@@H]1CC(C1=CCOC1=O)O2 (some centres undefined) | 12.6% (inactive) |
| CCCCSc1nc(Nc2ccc(S(N)(=O)=O)cc2)c(C#N)c(-c2cc(OC)c(OC)c(OC)c2)n1 | 16.7% (inactive) |
| CCOC(=O)/C=C/c1cccc2c1C(=O)NC(C)(c1cc3cc(Cl)ccc3oc1=O)N2 (centres undefined) | 17.4% (inactive) |
| O=C(c1ccc(OCCN2CCOCC2)cc1)C1[C@H](c2ccc(Cl)cc2)[C@@H](c2ccccc2)NC12C(=O)Nc1ccc(Cl)cc12 (some centres undefined) | 6.16% (active) |
| CC(C)c1sc(NC(=O)c2cc(NC(=O)c3cc(NC(=O)c4nccn4C)cn3C)cn2C)nc1C(=O)NCCCN(C)C | 46% (inactive) |
| COc1c(F)ccc(C(=O)Nc2ccc3nc(NC(=O)C4CCCN(S(=O)(=O)c5ccc(Cl)cc5)C4)sc3c2)c1F (centres undefined) | 55.9% (inactive) |
| O=C(N1c2ccccc2Sc2ccccc21)n1ccc2cccnc21 | 39.8% (inactive) |
| Cn1cc(-c2cc(N)n3nc(-c4cn(C)c5ncc(Br)cc45)cc3n2)c2cc(Br)cnc21 | 1.06% (active) |
| CC1=C(C#N)C2=NNCC(c3ccccc3)=NN2C(c2ccccc2)=C1 | 106% (inactive) |
| C=C1CC[C@@H]2[C@]3(C)COC(c4cn[nH]c4-c4ccc(F)cc4)O[C@@H]3CC[C@@]2(C)[C@@H]1C/C=C1/C(=O)OCC1O (some centres undefined) | 8.84% (active) |

Each molecule was assayed on SK-MEL-5 melanoma in the same assay as above. Settings: 10 µM unless noted.

| Structure (SMILES) | growth |
| --- | --- |
| Cn1cc(-c2cc3nc(-c4cn(C)c5ncccc45)cc(N)n3n2)c2cc(Cl)ccc21 | -99.4% (active) |
| CC12CC[C@@H]3[C@]4(C)COC(c5c(F)cccc5F)O[C@@H]4CC[C@@]3(C)[C@@H]1CC(C1=CCOC1=O)O2 (some centres undefined) | 47.4% (inactive) |
| Cc1nc(Nc2ncc(C(=O)Nc3c(C)cccc3Cl)s2)cc(N2CCN(CCCNC(=O)COc3ccc(C4CCC(=O)NC4=O)cc3)CC2)n1 (centres undefined) | 73.7% (inactive) |
| Cn1cc(NC(=O)c2cc(NC(=O)c3ccc(/C=C/c4ccccc4)cc3)cn2C)cc1C(=O)NCCCN1CCOCC1 | -70% (active) |
| Cc1ccccc1[C@H]1C(C(=O)c2ccc(Cl)cc2)C2(N[C@@H]1c1ccccc1)C(=O)Nc1ccc(Br)cc12 (some centres undefined) | 35.3% (inactive) |
| Brc1ccc(N/N=C/c2c[nH]c3ccc(Br)cc23)nc1 | -87% (active) |
| C=C1CCC2C3(C)COC(c4ccccc4)OC3CCC2(C)C1CC(Sc1ccccc1)C1=CCOC1=O (centres undefined) | 55.2% (inactive) |
| Clc1cccc(N/N=C/c2c[nH]c3ccc(Br)cc23)n1 | 40.3% (inactive) |
| COc1c(F)ccc(C(=O)Nc2ccc3nc(NC(=O)C4CCCN(S(=O)(=O)c5cccc(C(F)(F)F)c5)C4)sc3c2)c1F (centres undefined) | 89.3% (inactive) |
| O=c1oc2ccc(Br)cc2cc1C1=CSc2nc3sc4c(c3c(=O)n2N=C1)CCCC4 | 96.9% (inactive) |
| CC(=O)/C=C/c1cccc2c1C(=O)NC(C)(c1cc3cc(Br)ccc3oc1=O)N2 (centres undefined) | 13.1% (inactive) |
| O=c1[nH]c(=O)c2c(-c3cc4ccccc4oc3=O)ccnc2[nH]1 | 89% (inactive) |
| O=C(/C=C/Nc1ccc2oc(=O)ccc2c1)c1cc2cc(Br)ccc2oc1=O | 103% (inactive) |
| CC1(c2cc3cc(Cl)ccc3oc2=O)NC(=O)c2c(/C=C/C(=O)OC3CC4CCC3(C)C4(C)C)cccc2N1 (centres undefined) | 61.2% (inactive) |
| COc1ccc(-c2ccnc(SCc3cc4ccccc4[nH]c3=O)n2)cc1OC | 1.35% (active) |
| CC12CC[C@@H]3[C@]4(C)COC(c5cn[nH]c5-c5cccc(Br)c5)O[C@@H]4CC[C@@]3(C)[C@@H]1CC(C1=CCOC1=O)O2 (some centres undefined) | 3.56% (active) |
| O=C(c1ccc(OCCN2CCOCC2)cc1)C1[C@H](c2ccc(Cl)cc2)[C@@H](c2ccccc2)NC12C(=O)Nc1ccc(Br)cc12 (some centres undefined) | 47.3% (inactive) |
| COc1ccc2c(c1)c(/C=N/Nc1ccc3ccccc3n1)cn2C | 23% (inactive) |
| CN(C)CCOc1ccc(C(=O)C2[C@H](c3ccc(Cl)cc3)[C@@H](c3ccccc3)NC23C(=O)Nc2ccc(Br)cc23)cc1 (some centres undefined) | -16.1% (active) |

| Structure (SMILES) | growth |
| --- | --- |
| O=c1[nH]c2ccc(Cl)cc2cc1CSc1nccc(-c2ccc(Cl)cc2)n1 | 48.6% (inactive) |
| COc1cccc(/C=C/c2nc3ccccc3c(=O)n2CC(=O)Nc2ccc(Cl)cc2)c1 | 101% (inactive) |
| CCCSc1nc(Nc2ccc(S(N)(=O)=O)cc2)c(C#N)c(-c2cc(OC)c(OC)c(OC)c2)n1 | 6.41% (active) |
| CC(/C=C1\SC(=S)N(CCCC(=O)NC(CC(C)C)C(=O)O)C1=O)=C\c1ccccc1 (centres undefined) | 88.1% (inactive) |
| COc1ccc(/C=C/c2nc3ccccc3c(=O)n2CC(=O)Nc2ccc(Cl)cc2)cc1 | 89% (inactive) |
| Cn1cc(-c2cc3nc(-c4cn(C)c5ncc(Br)cc45)cc(N)n3n2)c2cc(Cl)ccc21 | -77.1% (active) |
| Cn1cc(-c2cc(N)n3nc(-c4cn(C)c5ncccc45)cc3n2)c2cccnc21 | 68.4% (inactive) |
| Cc1ccc([C@H]2C(C(=O)c3ccc(Cl)cc3)C3(N[C@@H]2c2ccccc2)C(=O)Nc2ccc(Cl)cc23)cc1 (some centres undefined) | 77.9% (inactive) |
| O=C(Cn1c(/C=C/c2ccccc2)nc2ccccc2c1=O)Nc1ccc(Cl)cc1 | 103% (inactive) |
| CC12CC[C@@H]3[C@]4(C)COC(c5cn[nH]c5-c5cccc(Cl)c5)O[C@@H]4CC[C@@]3(C)[C@@H]1CC(C1=CCOC1=O)O2 (some centres undefined) | 8.92% (active) |
| CCCCSc1nc(Nc2ccc(S(N)(=O)=O)cc2)c(C#N)c(-c2cc(OC)c(OC)c(OC)c2)n1 | 20.5% (inactive) |
| CCOC(=O)/C=C/c1cccc2c1C(=O)NC(C)(c1cc3cc(Cl)ccc3oc1=O)N2 (centres undefined) | 10.2% (inactive) |
| O=C(c1ccc(OCCN2CCOCC2)cc1)C1[C@H](c2ccc(Cl)cc2)[C@@H](c2ccccc2)NC12C(=O)Nc1ccc(Cl)cc12 (some centres undefined) | 51.6% (inactive) |
| CC(C)c1sc(NC(=O)c2cc(NC(=O)c3cc(NC(=O)c4nccn4C)cn3C)cn2C)nc1C(=O)NCCCN(C)C | 73.5% (inactive) |
| COc1c(F)ccc(C(=O)Nc2ccc3nc(NC(=O)C4CCCN(S(=O)(=O)c5ccc(Cl)cc5)C4)sc3c2)c1F (centres undefined) | 72.3% (inactive) |
| O=C(N1c2ccccc2Sc2ccccc21)n1ccc2cccnc21 | 45.9% (inactive) |
| Cn1cc(-c2cc(N)n3nc(-c4cn(C)c5ncc(Br)cc45)cc3n2)c2cc(Br)cnc21 | 34.8% (inactive) |
| CC1=C(C#N)C2=NNCC(c3ccccc3)=NN2C(c2ccccc2)=C1 | 106% (inactive) |
| C=C1CC[C@@H]2[C@]3(C)COC(c4cn[nH]c4-c4ccc(F)cc4)O[C@@H]3CC[C@@]2(C)[C@@H]1C/C=C1/C(=O)OCC1O (some centres undefined) | -79% (active) |
